The source of these data is PubChem BioAssay.

Calls of active or inactive are those of the source.

For test [1], the system named is Human papillomavirus type 1a protein E7 (residues 44-93). Description: small molecules binding HPV E7 44-93 – biochemical, small-molecule microarray, residues 44-93, 635 nm fluorescence, primary screen (AID 1108).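 Note: E7 fragment applied at 1 µg/mL in TBST for 1 h at 4 C; score combines spot fluorescence with its signal to noise ratio.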 The following applies: fluorescence 635 nm, higher = more signal.
Test [2] is described as follows: hepatitis C replication reporter changes, two-sided – Huh7 cells, luciferase reporter, HCV replication inhibitor project, primary screen (AID 1109).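 Note: huh7 hepatoma cells harbouring a luciferase neomycin HCV replicon reporter; luciferase luminescence as measure of HCV replicon replication; test concentration not given here.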 The following applies: Huh7 HCV replicon luciferase reporter, 48 h; higher = more signal.
Test [3] concerns the target Left-right determination factor 2 (Homo sapiens) (UniProt O00292). Nature of the test: small molecules binding LEFTY2 protein – biochemical, small-molecule microarray, 635 nm fluorescence scan, primary screen (AID 1110). Particulars: higher = more signal.
In test [4] the target is Calmodulin-1 (Homo sapiens) (UniProt P0DP23). Description: small molecules binding calmodulin-1 with EGTA – biochemical, small-molecule microarray, Cy5-labelled CALM1, profiling panel (AID 1111).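 Note: labelled calmodulin applied in Tris saline Tween buffer holding calcium plus EGTA and DTT.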 The following applies: Cy5-CALM1 binding fluorescence, higher = more signal.
Test [5] has the same target. Description: small molecules binding Ca-loaded calmodulin-1 – biochemical, small-molecule microarray, Cy5-labelled CALM1, plus calcium, artefact control for SMM control-protein annotation, profiling panel (AID 1112).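 Note: score merges spot fluorescence with signal to noise from triplicate slides.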 The following applies: Cy5-CALM1 binding fluorescence, higher = more signal.
The nature of test [6]: probe aWnt5a binding to arrayed compounds – biochemical, biotinylated probe, 635/667 nm fluorescence, primary screen (AID 1113).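 Note: score merges 667 nm fluorescence intensity with signal-to-noise per printed feature.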 The following applies: small-molecule microarray, higher = more signal.
Test [7] is described as follows: probe aShh binding to arrayed compounds – biochemical, biotinylated probe, 635/667 nm fluorescence, primary screen (AID 1114).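 Note: probe is biotin-labelled aShh protein from a stem cell growth factor screen; measures binding of labelled protein to compounds printed on the slide; score merges feature fluorescence at 667 nm with signal-to-noise.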 Particulars: small-molecule microarray, higher = more signal.
The nature of test [8]: probe aNog binding to arrayed compounds – biochemical, biotinylated probe, 635/667 nm fluorescence, primary screen (AID 1115).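 Note: probe is biotinylated aNog protein used at 0.15 µg/mL for 1 h at 4 C; z-score combines 667 nm fluorescence of each spot with its signal to noise.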 The following applies: small-molecule microarray, higher = more signal.
Test [9] deals with Torsin-1A-interacting protein 1 (Homo sapiens) (UniProt Q5JTV8). Description: compound microarray binding of lysate hLAP1 – cell lysate, small-molecule microarray, COS7 lysate, 635/667 nm fluorescence, primary screen (AID 1116). Particulars: 635 nm fluorescence, higher = more signal.
Torsin-1A-interacting protein 1 (Homo sapiens), sequence (Q5JTV8 whole entry, looked up): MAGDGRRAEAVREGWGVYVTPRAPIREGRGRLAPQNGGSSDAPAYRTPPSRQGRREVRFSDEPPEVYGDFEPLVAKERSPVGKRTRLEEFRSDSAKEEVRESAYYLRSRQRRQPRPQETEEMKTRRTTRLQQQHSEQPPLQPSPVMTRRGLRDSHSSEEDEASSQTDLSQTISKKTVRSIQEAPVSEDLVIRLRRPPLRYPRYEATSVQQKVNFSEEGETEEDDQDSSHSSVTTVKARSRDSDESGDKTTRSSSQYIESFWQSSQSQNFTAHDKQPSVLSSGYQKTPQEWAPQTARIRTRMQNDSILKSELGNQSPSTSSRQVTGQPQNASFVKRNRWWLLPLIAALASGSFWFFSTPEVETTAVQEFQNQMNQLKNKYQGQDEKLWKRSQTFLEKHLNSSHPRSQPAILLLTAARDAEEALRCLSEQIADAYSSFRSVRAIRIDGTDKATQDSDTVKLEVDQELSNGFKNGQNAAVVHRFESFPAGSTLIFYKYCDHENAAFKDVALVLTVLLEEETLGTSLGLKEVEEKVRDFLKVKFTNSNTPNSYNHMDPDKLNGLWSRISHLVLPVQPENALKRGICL
Test [10] concerns the target Alpha-bungarotoxin (Bungarus multicinctus) (UniProt P60615). Nature of the test: compounds binding labelled alpha-BTX control protein – biochemical, small-molecule microarray, Alexa647 label, 635/667 nm fluorescence, artefact control for SMM control protein annotation, profiling panel (AID 1117). Particulars: alpha-BTX-A647 binding fluorescence, higher = more signal.
The target in a further test is Albumin (Bos taurus) (UniProt P02769). Description: compounds binding labelled BSA control protein – biochemical, small-molecule microarray, Alexa647 label, 635/667 nm fluorescence, artefact control for SMM control protein annotation, profiling panel (AID 1118).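 Note: score merges 667 nm emission intensity and signal-to-noise per printed compound spot.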 Particulars: BSA-A647 binding, fluorescence 635 nm, higher = more signal.
Albumin (Bos taurus), sequence (P02769 whole entry, looked up): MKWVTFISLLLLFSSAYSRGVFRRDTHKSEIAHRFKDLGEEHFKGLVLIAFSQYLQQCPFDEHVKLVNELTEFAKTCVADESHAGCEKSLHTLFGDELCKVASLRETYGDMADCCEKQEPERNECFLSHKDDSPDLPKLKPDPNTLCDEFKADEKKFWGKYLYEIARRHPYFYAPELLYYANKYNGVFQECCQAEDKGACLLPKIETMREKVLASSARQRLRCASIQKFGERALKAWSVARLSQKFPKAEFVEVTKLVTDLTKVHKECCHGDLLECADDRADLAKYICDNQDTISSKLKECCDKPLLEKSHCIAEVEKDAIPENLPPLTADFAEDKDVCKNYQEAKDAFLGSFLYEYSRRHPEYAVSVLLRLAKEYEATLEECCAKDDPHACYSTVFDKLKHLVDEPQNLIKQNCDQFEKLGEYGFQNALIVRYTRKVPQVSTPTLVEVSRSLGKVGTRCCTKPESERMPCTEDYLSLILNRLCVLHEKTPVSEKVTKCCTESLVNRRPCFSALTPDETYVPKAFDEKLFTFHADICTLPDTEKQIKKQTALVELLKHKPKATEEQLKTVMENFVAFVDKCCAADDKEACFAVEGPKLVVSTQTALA
Test [11] is described as follows: probe aXIP binding to arrayed compounds – biochemical, NeuroSMM set, 635/667 nm fluorescence, primary screen (AID 1119).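 Note: probe is the protein aXip251-270 applied at 1 µg/mL to compound-printed slides; binding of probe to printed compounds measured as 667 nm fluorescence plus signal to noise.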 Particulars: small-molecule microarray, higher = more signal, called active from +8 up or from −8 down.
Test [12] can be described thus: probe aNOTCH3 binding on compound microarray – biochemical, small-molecule microarray, 635/667 nm fluorescence, primary screen (AID 1120).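 Note: probe is a biotin-tagged antibody raised against NOTCH3 rather than NOTCH3 protein; score merges spot fluorescence near 667 nm with spot signal to noise.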 Particulars: higher = more signal.
The nature of test [13]: probe aNOTCH2 binding on compound microarray – biochemical, small-molecule microarray, 635/667 nm fluorescence, primary screen (AID 1121).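 Note: score merges feature fluorescence read at 667 nm with its signal to noise.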 The following applies: higher = more signal.
Test [14] has as its target Carbonic anhydrase 2 (Homo sapiens) (UniProt P00918). Nature of the test: compounds binding carbonic anhydrase 2 – biochemical, small-molecule microarray, Alexa647-labelled CAII, profiling panel (AID 1122). The following applies: CAII-A647 binding fluorescence, higher = more signal.
A short description of test [15]: COS7 lysate on small-molecule microarray, probe aHis, 635 nm (AID 1123).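 Note: z-score combines 667nm fluorescence intensity with signal-to-noise per printed compound spot.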 The following applies: COS7 cell lysate, fluorescence, higher = more signal.
Test [16] in a line: probe aLAP1 signal on lysate-treated microarray – cell lysate, small-molecule microarray, COS7 lysate, primary screen (AID 1124).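 Note: lysate comes from COS7 cells expressing LAP1 and is applied at 0.3 µg/mL; score merges spot fluorescence near 667 nm with signal-to-noise over triplicate slides.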 Particulars: probe aLAP1, fluorescence, higher = more signal.
In a further test the test system is Sam68 (KHDRBS1). Nature of the test: compounds binding KHDRBS1 protein – biochemical, small-molecule microarray, 635 nm fluorescence, primary screen (AID 1125).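 Note: score merges 667 nm channel intensity with signal to noise over triplicate slides.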 The following applies: higher = more signal.
Test [17] relates to Chordin-like protein 2 (CHRDL2). Nature of the test: compounds binding chordin-like 2 – biochemical, small-molecule microarray, 635 nm fluorescence, primary screen (AID 1126).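 Note: printed compound slides probed with Chrdl2 protein at 4 µg/mL for 1 h at 4 C; score merges 667 nm emission intensity with signal to noise over three replicate slides.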 The following applies: fluorescence 635 nm, higher = more signal.
The target in test [18] is Concanavalin-A (Canavalia ensiformis) (UniProt P02866). Description: compounds binding concanavalin A lectin – biochemical, small-molecule microarray, Alexa647 label, 635 nm, artefact control for SMM control protein annotation, primary screen (AID 1127).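 Note: z combines 667 nm emission intensity with signal-to-noise across three replicate slides.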 Particulars: ConA-A647 binding fluorescence, higher = more signal.
Concanavalin-A (Canavalia ensiformis), sequence (P02866 whole entry, looked up): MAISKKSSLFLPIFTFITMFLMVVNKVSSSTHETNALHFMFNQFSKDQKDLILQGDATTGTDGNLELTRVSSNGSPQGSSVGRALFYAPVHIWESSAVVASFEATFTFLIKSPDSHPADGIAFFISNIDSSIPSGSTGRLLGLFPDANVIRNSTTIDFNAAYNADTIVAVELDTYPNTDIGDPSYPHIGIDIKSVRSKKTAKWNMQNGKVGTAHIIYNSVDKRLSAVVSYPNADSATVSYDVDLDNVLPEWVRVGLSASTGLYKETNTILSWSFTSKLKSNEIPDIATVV

Alpha-bungarotoxin (Bungarus multicinctus), sequence (P60615 whole entry, looked up): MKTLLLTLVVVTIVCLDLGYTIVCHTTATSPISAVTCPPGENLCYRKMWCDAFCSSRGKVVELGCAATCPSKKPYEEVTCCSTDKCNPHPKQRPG
Left-right determination factor 2 (Homo sapiens), sequence (O00292 whole entry, looked up): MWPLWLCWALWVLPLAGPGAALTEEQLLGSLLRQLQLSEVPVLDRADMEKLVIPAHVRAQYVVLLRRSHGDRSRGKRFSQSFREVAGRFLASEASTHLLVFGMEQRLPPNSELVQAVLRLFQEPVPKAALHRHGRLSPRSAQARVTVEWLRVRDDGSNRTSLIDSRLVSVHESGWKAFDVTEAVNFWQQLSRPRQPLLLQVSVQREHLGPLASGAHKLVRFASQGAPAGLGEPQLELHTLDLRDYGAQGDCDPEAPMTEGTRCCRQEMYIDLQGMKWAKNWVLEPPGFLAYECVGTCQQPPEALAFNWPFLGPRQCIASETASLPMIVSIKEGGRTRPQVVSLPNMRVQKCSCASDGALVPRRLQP

For the compound `CCCC=C(CCC)[C@@H](NC(=O)c1ccccc1)c1ccccc1`, the composite z-score in test [1] was 0.0084; in test [3] it was -0.621; in test [4] it was 0.323; in test [5] it was 1.09; in [6] it was -0.0299; in test [7], 0.217. Besides, the composite z-score in test [8] is 0.766; in test [9] it was -0.439; in test [10], -0.445; with Albumin (Bos taurus), -0.399; in test [12], 0.0191; in test [13] it was -0.0633. Further, the composite z-score was -0.247 in [14]; 0.341 in [15]; 0.139 in [16]; -0.452 in the test with Sam68 (KHDRBS1); -0.768 in [17]; -0.604 in test [18]. Moreover, the z-score in test [2] was -0.12. In addition, in test [11], the composite Z-score was 0.108 (inactive).
Take `COCCOC(=O)N1C(=O)[C@@]2(c3cc(C#CCC(C(=O)OC)C(=O)OC)ccc31)[C@H](c1ccccc1OCCO)N1[C@H](c3ccccc3)[C@H](c3ccccc3)OC(=O)[C@H]1[C@@H]2C(=O)N1CCCCCCC1`: the composite z-score in test [1] was found to be 1.39; in [3], 1.24; in test [4] it was 2.17; in test [5] it was 1.49; in test [6], 0.697; in test [7], 0.626. Also, the composite z-score in [8] was 2.62; in [9], 1.31; in test [10] it was 2; with Albumin (Bos taurus) it was -0.0742; in test [12], 1.23; in [13], 0.36. Besides, the composite z-score in [14] was 0.488; in test [15], 2.18; in test [16], 0.385; in the test on Sam68 (KHDRBS1), 1.32; in [17] it was 1.27; in test [18] it was 1.02. The z-score in test [2] was -2.05. Also, the composite Z-score in test [11] is 2.67 (inactive).
On to `COc1ccc([C@H]2C[C@H]3C(Br)=C[C@]2(OC)C(=O)[C@]32CO2)cc1`, for which the composite z-score in [1] is -0.681; in test [3] it was 0.219; in [4] it was -0.408; in test [5] it was -0.668; in test [6], -0.113; in test [7], -0.0769. Besides, the composite z-score in test [8] was -0.176; in test [9] it was 0.42; in [10], -0.268; with Albumin (Bos taurus), 0.504; in test [12], -0.0918; in [13], -0.161. Further, the composite z-score in test [14] was 0.545; in test [15] it was -0.332; in test [16], 0.542; in the test on Sam68 (KHDRBS1) it was -0.72; in [17], 0.388; in [18], 0.0428. The z-score in test [2] is -2.26. Moreover, the composite Z-score in test [11] is -0.145 (inactive).
As for `Cc1ccc(S[C@]2(C(=O)NC3CC3)CC(=O)N(Cc3cc(C(F)(F)F)cc(C(F)(F)F)c3)[C@@H]2c2ccc(CO)cc2)cc1`, the composite z-score in test [1] was 0.892; in test [3], 0.267; in test [4], -0.125; in [5] it was -0.493; in test [6], -0.175; in test [7], -0.174. For the same compound, the composite z-score was -0.491 in [8]; -0.0118 in [9]; 0.296 in test [10]; 0.371 with Albumin (Bos taurus); -0.0345 in [12]; -0.169 in test [13]. In addition, the composite z-score in test [14] was determined as 0.375; in test [15], 0.42; in test [16], 1.13; in the test with Sam68 (KHDRBS1), 0.792; in [17] it was 0.115; in [18], 0.633. In addition, in test [2], the z-score was -1.17. Besides, the composite Z-score in [11] was -0.421 (inactive).
In the case of `C[C@H]1C2[C@H](Cc3ccccc3)NC(=O)[C@]23C(=O)N[C@H](Cc2ccccc2)C(=O)N[C@@H](Cc2ccccc2)C(=O)NC/C=C\C/C=C/C3[C@@H]2O[C@]12C` (stereo not given in full), the composite z-score is -0.767 in [1]; 0.419 in test [3]; -0.297 in [4]; -0.348 in test [5]; -0.199 in test [6]; -0.0553 in [7]. The composite z-score was 0.471 in test [8]; 0.86 in [9]; -0.506 in [10]; 0.992 in the test with Albumin (Bos taurus); 0.36 in [12]; -0.0942 in test [13]. Besides, the composite z-score in test [14] is 0.742; in test [15], 0.0046; in test [16], 0.0901; with Sam68 (KHDRBS1), -0.221; in [17], 0.371; in test [18], -1.08. Moreover, in test [2], the z-score was -0.204. Moreover, in test [11], the composite Z-score is 0.448 (inactive).
